The results in this text go back to PubChem BioAssay.

A number with no mark means an inactive call.

Homeobox protein Hox-A13 (Mus musculus), sequence (Q62424 whole entry, looked up): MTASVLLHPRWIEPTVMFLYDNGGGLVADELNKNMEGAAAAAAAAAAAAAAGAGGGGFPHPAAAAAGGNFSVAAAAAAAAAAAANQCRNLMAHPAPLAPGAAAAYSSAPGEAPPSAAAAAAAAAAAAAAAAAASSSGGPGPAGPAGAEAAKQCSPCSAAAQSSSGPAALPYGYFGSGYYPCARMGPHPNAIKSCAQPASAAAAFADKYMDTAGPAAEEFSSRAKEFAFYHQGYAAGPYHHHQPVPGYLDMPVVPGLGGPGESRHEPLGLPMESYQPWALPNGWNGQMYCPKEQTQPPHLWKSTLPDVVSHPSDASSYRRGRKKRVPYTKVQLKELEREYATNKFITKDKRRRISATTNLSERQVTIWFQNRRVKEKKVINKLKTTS

The assay has as its target Homeobox protein Hox-A13 (Mus musculus) (UniProt Q62424). As to the kind of experiment: disruptors of Hoxa13 oligonucleotide interaction – biochemical, fluorescence polarization, labeled oligonucleotide, primary screen (AID 1185). Conditions: Hoxa13:DNA binding, 15 min, higher = more signal, called active from +8 up or from −8 down. (Fluorescence polarisation rises when a labelled molecule tumbles more slowly, as on binding a larger partner.)
As to `C=C(C(=O)CC[C@@H](OC(=O)c1ccccc1-c1ccccc1C(=O)O)c1ccc(OCCO)cc1)C(C)C`, the z-score was -5.47.
As for `O=C(c1ccccc1)N1Cc2ccccc2C[C@@]2(N=C(c3ccc(OCCCO)cc3)O[C@H]2c2ccccc2)C1=O`, the figure is -2.43; as for `CC(C)C[C@@H]1NC(=O)[C@@H]2C[C@H](C(=O)NCCCCCNC(=O)CS)[C@H](c3ccc(O)cc3)N2C1=O`, -0.472; as for `COC(=O)c1ccc(OC)c(/C=C\CC(OC(=O)c2ccncc2)c2ccccc2)c1` (stereo not given), -5.02.
Then `COC(=O)C(CC#Cc1ccc2c(c1)[C@]1(C(=O)N2)[C@H](C(N)=O)[C@H]2C(=O)O[C@H](c3ccccc3)[C@H](c3ccccc3)N2[C@@H]1c1ccccc1OCCO)C(=O)OC`, with -1.12.
On to `C=CCNC(=O)[C@H]1[C@@H]2C(=O)O[C@@H](c3ccccc3)[C@@H](c3ccccc3)N2[C@@H](c2ccc(O)cc2)[C@]12C(=O)Nc1ccc(C#CCC(C(=O)OC)C(=O)OC)cc12`, for which the z-score is -2.88.
Then `C#CCN(C(=O)OC(C)(C)C)[C@H](CO)c1ccccc1`, with -3.85.
Then `COCCCNC(=O)[C@@]1(Cc2ccccc2I)c2ccccc2C(=O)N(C2CCCCC2)[C@H]1c1ccc(CO)cc1`, with -5.35; and `COC(=O)[C@@]1(Cc2ccc(F)cc2)[C@H]2c3cc(C(=O)N4CCCC4)n(CCSCCO)c3C[C@H]2CN1C(=O)c1ccccc1`, with -4.82.
`COC(=O)[C@]1(Cc2ccccc2N=[N+]=[N-])N=C(c2ccc(OCCCO)cc2)O[C@@H]1c1ccccc1CN=[N+]=[N-]`: the z-score was -1.15.
